Sampled rows, rich in hits. Any-hit rate of the full collection: about 3.6%.
MazEF act – MazEF (E. coli) toxin RNase activation; P0AE70; FAM/BHQ RNA-DNA oligo cleavage fluorescence, 5 h; activation, % at 20 µM; 350,000 tested, 0.32% active; AID 504720; in the data active means activation above about 50%
BoNT-F LC inh – blocks Botulinum neurotoxin F light chain protease; Multiplex microsphere protease cleavage assay, flow cytometry; 360,000 tested, 0.22% active; inhibition, % at 10 µM; in the data active means inhibition above about 35%, passing the limit was not always enough; inconclusive means no clear call, values can overlap the other calls; further: plate controls were buffer without enzyme for full effect and enzyme alone for no effect
Autofluor counter – flagged as autofluorescent in microsphere protease counterscreen; AID 624483; fluorescence intensity (concentration not given with the values); 360,000 tested, 3.1% active; compound autofluorescence counterscreen, microsphere flow cytometry; active compounds read high; in the data active means fluorescence intensity above about 16000; inconclusive means no clear call, values can overlap the other calls
BoNT A protease – blocks Botulinum neurotoxin A light chain protease; 360,000 tested, 0.17% active; multiplex microsphere protease substrate cleavage, flow cytometry; inhibition, % at 10 µM; further: plate controls were buffer without enzyme for full effect and enzyme alone for no effect
Anthrax LF prot – blocks Bacillus anthracis lethal factor protease. 360,000 tested, 0.12% active. AID 588501. inhibition, % at 10 µM. multiplex microsphere protease cleavage assay, LF; further: plate controls were buffer without enzyme for full effect and enzyme alone for no effect
Target sequence (P15917 whole entry, looked up): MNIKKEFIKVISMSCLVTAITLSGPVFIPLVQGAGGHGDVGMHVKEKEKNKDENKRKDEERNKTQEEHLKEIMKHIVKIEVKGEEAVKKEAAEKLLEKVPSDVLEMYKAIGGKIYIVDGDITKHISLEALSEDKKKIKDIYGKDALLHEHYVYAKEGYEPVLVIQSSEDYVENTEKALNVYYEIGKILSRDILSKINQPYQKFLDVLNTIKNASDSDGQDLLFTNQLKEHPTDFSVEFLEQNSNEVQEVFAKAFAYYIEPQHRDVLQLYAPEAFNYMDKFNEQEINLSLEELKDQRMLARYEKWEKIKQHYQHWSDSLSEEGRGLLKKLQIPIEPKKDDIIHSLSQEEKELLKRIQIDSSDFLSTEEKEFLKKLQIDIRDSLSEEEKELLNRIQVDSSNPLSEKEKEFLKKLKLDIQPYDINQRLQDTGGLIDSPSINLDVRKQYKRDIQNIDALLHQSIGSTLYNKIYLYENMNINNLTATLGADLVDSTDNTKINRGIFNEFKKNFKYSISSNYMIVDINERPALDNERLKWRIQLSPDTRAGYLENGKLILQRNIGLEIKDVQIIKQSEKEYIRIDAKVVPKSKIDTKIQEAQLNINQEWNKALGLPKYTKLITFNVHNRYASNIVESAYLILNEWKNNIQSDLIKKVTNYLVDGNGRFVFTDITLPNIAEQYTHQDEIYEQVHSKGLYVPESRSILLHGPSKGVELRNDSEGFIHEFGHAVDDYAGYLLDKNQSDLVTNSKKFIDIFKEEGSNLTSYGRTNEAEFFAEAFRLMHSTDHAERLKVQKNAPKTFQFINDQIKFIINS
Numbers without * were called inactive; ? = inconclusive; . = no result shown; ! = a repeat was not active. Unless noted, no stated cut-off is given here; in the data, active means inhibition above about 30%; inconclusive means no clear call, values can overlap the other calls; inactive means below that.

SMILES	MazEF act	BoNT-F LC inh	Autofluor counter	BoNT A protease	Anthrax LF prot
CC(CCc1ccccc1)NC(=O)Cc1ccc(Br)cc1 (centres undefined)	-5	9	2915	1	-13
CC(=O)c1ccc(NC(=O)C(C)Sc2nnnn2C)cc1 (centres undefined)	-12	-6	23749*	-4	0
O=C1C(c2ccc(F)cc2)N(CC2COc3ccccc3O2)C(=O)CN1C1CCCCC1 (centres undefined)	0	8	10837	0	-3
Cc1ccc2c(c1)N(Cc1ccccn1)C(=O)C(C)O2 (centres undefined)	4	-5	24586*	-4	-2
CCN1C(=O)C(CC(=O)NC2CCCCC2)N(CC)C1=O (centres undefined)	4	0	3377	-1	-3
O=C(NCCCNCc1ccccc1)c1ccccn1	0	-9	24330*!	0	2
CC(C)Cc1nnc(NC(=O)c2cc(-c3ccncc3)nc3ccccc23)s1	-5	-29	5007	1	-13
Cc1cc(C)nc(SCC(=O)Nc2ccc(S(=O)(=O)N3CCCCC3)cc2)n1	8	1	16364*	1	-1
O=c1nc2ccccc2c2n1CC(CN1CCN(c3cccc(Cl)c3)CC1)N2 (centres undefined)	-12	-6	17652*	-7	-2
N#Cc1nc2ccccc2n1OCc1ccccc1	2	-13	3936	-1	-2
O=C(Nc1cccc([N+](=O)[O-])c1)c1ccc2nc(N3C(=O)CCC3=O)sc2c1	3	-8	21930*	?	0
COc1ccc2nc(C)cc(N3CCOCC3)c2c1	2	5	19626*	2	-6
O=C(c1cc(-c2ccncc2)nc2ccccc12)N1CCN(c2ccccn2)CC1	-17	-8	17502*	-6	-2
COc1ccccc1C(CNC(=O)C1CCN(C(=O)Nc2ccccc2)CC1)N1CCCC1 (centres undefined)	0	-1	7895	-2	2
Cc1ccc(-n2nc3c([n+]2[O-])CCc2c-3no[n+]2[O-])cc1	-1	-2	21683*	-2	1
Cc1ccc(-c2cnc(C(O)c3cccc(Cl)c3)[nH]2)cc1 (centres undefined)	.	-8	3730	0	1
CNC(=O)c1c(NC(=O)c2ccco2)sc2c1CCCC2	4	-2	5943	0	1
Cc1cc(C)n2c(SCC#N)nnc2n1	3	2	6064	0	-4
O=c1ccnc(SCCc2ccc([N+](=O)[O-])cc2)[nH]1	2	-9	6095	-1	-2
O=C(O)C1CCCCC1C(=O)Nc1ccc(S(=O)(=O)N2CCCC2)cc1 (centres undefined)	-3	2	5790	0	0
CC(C)[C@H](NC(=O)[C@@H]1Cc2c([nH]c3ccccc23)C2c3ccccc3C(=O)N21)C(=O)N1CCC[C@@H]1C(=O)O (some centres undefined)	-19	-16	4022	0	-6
Clc1ccc(-c2nnc3c4ccccc4nc(N4CCOCC4)n23)cc1Cl	10	-10	21865*	?	-3
Clc1ccc(-c2nnsc2SCc2ccccc2)cc1	-4	-7	22947*	-2	-2
Cc1ccc(NC(=O)COC(=O)CN2C(=O)NC3(CCCC3)C2=O)cc1Cl	5	-6	3923	-1	4
CC(=O)Nc1ccc(Nc2ncnc3c2cnn3-c2ccccc2)cc1	2	-2	23123*	?	2
SMILES	MazEF act	BoNT-F LC inh	Autofluor counter	BoNT A protease	Anthrax LF prot
Clc1ccc(-c2noc(CCCOc3ccccc3)n2)cc1	-6	-6	11319	-1	0
CCCn1c(O)c(/C=C2\C=NN=C2c2ccccc2)sc1=S	11	-8	25085*	-3	0
COc1ccc(N2CCN(C(=O)CSc3nnc4c(C)cc5ccc(C)c(C)c5n34)CC2)cc1	7	-6	21530*	-6	-2
Cn1c(N)c(C(=O)COC(=O)Cc2ccc(F)cc2)c(=O)n(C)c1=O	2	-6	6232	-3	-3
Cc1cc(C(=O)Nc2nccs2)c2cc(F)ccc2n1	4	?	3076	1	-1
CCN(CC)C(=O)CSc1nc2c(sc(=S)n2Cc2ccco2)c(=O)n1-c1ccccc1	-5	-2	20976*	0	-2
O=C(Nc1ccc2c(c1)nc1n2CCOC1)C1CCCCC1	3	-4	8237	1	-2
N#CCC(=N)N1CCN(c2ccc(F)cc2)CC1	-6	0	4456	1	-14
COC(=O)Cc1c[nH]c2cccc(OCC(O)CN(Cc3ccc([N+](=O)[O-])cc3)C(C)(C)C)c12 (centres undefined)	4	-9	24016*	-3	-6
CCCCn1c(SCC(=O)N2CC(C)CC(C)C2)nc2cc(S(N)(=O)=O)ccc21 (centres undefined)	8	2	11266	0	-2
COc1ccc(S(=O)(=O)N(C)CC(=O)N2CCN(C)CC2)cc1C	-6	-4	23309*	-2	0
COc1ccc(OCCCC(=O)NCc2ccco2)cc1	-1	-8	10879	-1	1
O=C(Cn1cnc2c(cnn2-c2ccccc2Cl)c1=O)N1CCc2ccccc21	6	6	21755*	3	-1
COc1ccc(Cn2c(CCC(=O)NCc3ccco3)nc3cccnc32)cc1	-17	-2	22452*	2	-1
CC(=O)Nc1ccc(S(=O)(=O)Nc2cccc(-c3nc4ccccc4o3)c2)cc1	1	-6	6567	2	0
Cc1ccc(S(=O)(=O)NCCCCCCNS(=O)(=O)c2ccc(C)cc2)cc1	2	-2	3750	0	0
COC(=O)C(Cc1cnc[nH]1)NC(=O)C1CCC(=O)N1 (centres undefined)	13	3	22414*	?	-3
CC(/C=C/c1ccco1)=N\NC(=O)c1cc(C)[nH]n1	10	0	23188*	?	-5
COc1ccc(CNC(=O)O[C@H]2C[C@@H]3C(=O)N(c4ccccc4)C(=O)[C@@H]3[C@@H]3CN(S(=O)(=O)c4ccc(C)cc4)C[C@]23O)cc1OC	7	-6	4374	0	-7
O=C(CCc1nc(-c2ccccc2Cl)no1)NCC1CCCO1 (centres undefined)	8	-12	4108	-1	-5
O=C(c1ccc2ccccc2n1)N(CCO)Cc1ccccc1	-1	-3	3762	-5	-10
CCCCCOC(=O)CSc1n[nH]c(=O)[nH]c1=O	10	4	22105*	2	2
OC(CSc1c(Cl)cccc1Cl)CN1CCN(c2ccccc2F)CC1 (centres undefined)	-3	-6	20273*	0	-2
CC1C(=O)N(Cc2cn(CC3CCCCC3)nn2)CCS(=O)(=O)N1Cc1ccc(-c2ccc(Cl)cc2)cc1 (centres undefined)	-2	-1	3071	0	0
Cc1ccc(NC(=O)c2cc(N3C(=O)C4CC=CCC4C3=O)ccc2N2CCCCC2)cc1 (centres undefined)	0	-13	4187	0	-3
CCOC(=O)CSc1nc2c(sc(=S)n2-c2ccccc2OC)c(=O)n1Cc1ccco1	-1	-5	16526*	-1	-3
NS(=O)(=O)c1ccc(CCNC(=O)Nc2ccc(Cl)c(Cl)c2)cc1	-6	-5	16607*	-2	-8
CC1(C)CC(=O)C(C=NCC2CCNCC2)=C(O)C1	5	1	4183	0	-11

Assay outcomes deposited in PubChem BioAssay by several laboratories.
